Values joined by “and” are separate entries in the source; they are usually repeats but may differ in a detail not shown here. Identical values can stand only once. Records with an inconclusive call do not appear. Where a call stands in place of a potency, no number is given. More than one record can exist for a structure, and the calls need not agree. Active and inactive are the calls of the source. Calls follow the shape of the dose curve; as a rule, active = well fitted cell-killing curve with a large enough effect in the repeat runs; inconclusive = weak or mixed curves; inactive = no such curve, though single readings can be large or run the other way.
Assay: qHTS assay to identify small molecule antagonists of the peroxisome proliferator-activated receptor delta (PPARd) signaling pathway - cell viability counter screen (AID 743213); also: nearly all actives have a fitted effect of over 50% in size
Settings: PPARd-bla HEK293H viability, CellTiter-Glo luminescence, 17 h; series mostly up to 62 µM; viability change, negative = cytotoxic: at the top concentration
Excerpt: U.S. Tox21 Program National Center for Advancing Translational Sciences [NCATS] NIH Chemical Genomics Center [NCGC] U.S. Environmental Protection Agency [EPA] National Institutes of Environmental Health Sciences [NIEHS] National Toxicology Program [NTP] U.S. Food and Drug Administration [FDA] Tox21 Assay Overview: The peroxisome proliferator-activated receptors (PPARs) are lipid-activated transcription factors of the nuclear receptor superfamily with three distinct subtypes namely PPAR alpha, PPAR delta (PPARd) and PPAR gamma. All these subtypes heterodimerizes with Retinoid X receptor (RXR) and have different physiological functions. […] To identify the compounds that inhibit PPAR-delta signaling, GeneBLAzer PPAR delta UAS-bla HEK293H cell line (Invitrogen, Carlsbad, CA, USA) containing a beta-lactamase reporter gene under the control of an Upstream Activator Sequence (UAS) was used to screen the Tox21 compound library. The cytotoxicity of the Tox21 compound library against the PPARd-bla cell line was tested in parallel by measuring the cell viability using CellTiter-Glo assay (Promega, Madison, WI) in the same wells.
Tox21 Assay Protocol Summary: PPARd-bla cells were dispensed at 3000 cells/5uL/well in 1536-well black wall/clear bottom plates using a Multidrop Combi (Thermo Fisher Scientific, Waltham, MA) dispenser. After the assay plates were incubated at 37 C and 5% CO2 for 5 h, 23 nL of compounds dissolved in DMSO, positive controls or DMSO only was transferred to the assay plate by a Pintool station (Kalypsys, San Diego, CA), followed by addition of 1ul L165041 (300 nM, final concentration in the wells). The assay plates were incubated at 37 C for 17 h, and then 1 uL of LiveBLAzerTM B/G FRET substrate was added using a Bioraptr Flying Reagent Dispenser (FRD) workstation (Beckman Coulter, Indianapolis, IN, USA). The assay plates were incubated at room temperature for 2 h and fluorescence intensity was measured by an Envision plate reader (PerkinElmer, Shelton, CT). For cell viability readout that measures cytotoxicity, 3 ul/well of CellTiter-Glo reagent was added into the assay plates using a Bioraptr FRD. After 30 min incubation at room temperature, the luminescence intensity in the plates was measured using a ViewLux plate reader (PerkinElmer).
Potency is read from the fitted curve at half-maximal effect.

| Structure (SMILES) | Potency | viability change, negative = cytotoxic |
| --- | --- | --- |
| CCCCCCCCCCCCOS(=O)(=O)O | 38.9 µM (active) and inactive |  |
| Oc1ccccc1-c1ccccc1 | inactive |  |
| O=c1[nH]c(=O)n(Cl)c(=O)n1Cl | inactive |  |
| COP(=O)(OC)OC=C(Cl)Cl | inactive |  |
| O=C(O)COc1ccc(Cl)cc1Cl | inactive |  |
| CCC[N+]1(C)CCCCC1 | inactive |  |
| O=C(O)c1ccccc1O | inactive |  |
| CCCC[n+]1cccc(C)c1 | inactive |  |
| CCCCCCCCCCCC(=O)O | inactive |  |
| Cc1cc(Cl)ccc1N | inactive |  |
| O=[N+]([O-])O | inactive |  |
| N#CS | inactive |  |
| CCC[N+]1(C)CCCC1 | inactive |  |
| C1CCC(NC2CCCCC2)CC1 | inactive |  |
| C[N+](C)(C)Cc1ccccc1 | inactive |  |
| Nc1ccc(Cl)cc1 | inactive |  |
| Oc1cccc2cccnc12 | 521 nM (active) and 155 nM (active) |  |
| CC(=O)O | inactive |  |
| O=c1nc(O)n(Cl)c(=O)n1Cl | inactive |  |
| CCCC[n+]1ccc(C)cc1 | inactive and 43.4 µM (active) |  |

| Structure (SMILES) | Potency | viability change, negative = cytotoxic |
| --- | --- | --- |
| O=C(O)c1nc(Cl)ccc1Cl | inactive |  |
| CC(Cl)(Cl)C(=O)O | inactive |  |
| C=CCOC(Cn1ccnc1)c1ccc(Cl)cc1Cl (stereo not given) |  | 3.67% (inactive) |
| CC[n+]1ccccc1 | inactive |  |
| CCCn1cc[n+](C)c1 | inactive |  |
| Nc1ccc(-c2ccc(N)c(Cl)c2)cc1Cl | inactive |  |
| CCNc1nc(Cl)nc(NCC)n1 | inactive |  |
| CNC | inactive |  |
| CC(=O)[O][Hg][c]1ccccc1 | 1.53 µM (active) and 1.1 µM (active) and 1.68 µM (active) |  |
| CCCCCCCCCCCCCC[P+](CCCCCC)(CCCCCC)CCCCCC | 15.6 µM (active) and 3.92 µM (active) |  |
| O=C(O)CC(O)(CC(=O)O)C(=O)O | inactive |  |
| O=P1(N(CCCl)CCCl)NCCCO1 (stereo not given) | inactive |  |
| CN(C)[C@@H]1C(=O)C(C(N)=O)=C(O)[C@@]2(O)C(=O)C3=C(O)c4c(O)cccc4[C@@](C)(O)[C@H]3[C@H](O)[C@@H]12 | inactive |  |
| CCCC[N+]1(C)CCCC1 | inactive |  |
| Nc1ccccc1 | inactive |  |
| CC[N+]1(C)CCCC1 | inactive |  |
| O=[N+]([O-])c1ccccc1O | inactive |  |
| CCCC[N+]1(C)CCCCC1 |  | 10.5% (inactive) |
| CCC(=O)C(CC(C)N(C)C)(c1ccccc1)c1ccccc1 (stereo not given) | inactive and 37.4 µM (active) |  |
| Cc1cc(-c2ccc(N)c(C)c2)ccc1N | inactive |  |
